# High-throughput results deposited in PubChem by Broad Institute.
# A selection: hits, their analogues and other compounds. The true share with any hit is near 2.1%.
# Shn3 3UTR inh = reduction of Shn3 3'UTR firefly luciferase signal, primary screen, Schnurri-3 inhibitor project, cell-based, Clone20 osteoblasts, set 2 | Clone20 osteoblast Shn3 3'UTR firefly luciferase, 24 h | inhibition, % at 12.5 µM | 360,000 tested, 0.52% active | AID 588674, 2011;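 active means mean inhibition of at least 75% with every replicate also reaching 75%; inconclusive means mean inhibition at least 75% but some replicate below; inactive means mean inhibition below 75%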;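 further: 0% = median of neutral control wells and 100% = pilot-screen positive control compound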
# aSyn 5UTR inh = MLPCN primary screen, SNCA 5' untranslated region. alpha-synuclein 5'UTR reporter, inhibitor activity. inhibition, % (tested at 7.5 µM). 300,000 tested, 0.82% active. AID 1813, 2009; in the data active means inhibition above about 60%; inconclusive means no clear call, values can overlap the other calls;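 further: H4 neuroglioblastoma cells stably carrying SNCA 5'UTR luciferase fusion; 0% = DMSO wells and 100% = positive control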
# TRPM1 prom inh = inhibitors of MITF-dependent TRPM1 promoter reporter, primary screen, cell-based, SK-MEL-5, single point, luciferase | AID 488899, 2010 | SK-MEL-5 TRPM1 promoter luciferase, 24 h | inhibition, % at 12.5 µM | 330,000 tested, 0.83% active;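 active means mean inhibition across replicates of 60% or more, whatever share of single replicates reaches that level; inconclusive means some that reach 60%, reason not given; inactive means mean inhibition across replicates below 60%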
# PAX8 inh HTS = inhibitors of PAX8-driven TPO luciferase reporter, primary screen, RMG-I cells, single concentration; SteadyGlo, 24 h; 360,000 tested, 1.2% active; inhibition, % at 12.6 µM;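 active means mean replicate inhibition at least 60% with every replicate also reaching 60%; inconclusive means only one of the two criteria is met; inactive means mean below 60% and not all replicates reaching 60%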;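 further: luciferase light reporting Pax8 driven TPO promoter activity; plate controls were median of neutral control wells for no effect and mitoxantrone controls for full effect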
# EBV LMP1 NFkB = EBV LMP1-driven NF-kappaB luciferase reporter inhibitors, primary screen, cell-based, luminescence, single point; LMP1-induced NF-kappaB luciferase reporter cells; inhibition, % at 12.5 µM; 350,000 tested, 0.69% active; in the data active means inhibition above about 41%; inconclusive means no clear call, values can overlap the other calls;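 further: 0% = neutral control wells and 100% = reference inhibitor control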
# Starred values were filed as active, the others as inactive; ? = inconclusive; nt = not tested or not shown; ! = not active in a repeat.
SMILES,Shn3 3UTR inh,aSyn 5UTR inh,TRPM1 prom inh,PAX8 inh HTS,EBV LMP1 NFkB
COc1ccc(C2=C(N)c3ccccc3C2=O)cc1,-43,-7,-58,nt,-9
Cc1occc1C(=O)N/N=C/c1c(O)ccc2ccccc12,65,54,39,22,6
O=C(CCc1nnc(CCCCc2ccccc2)o1)N1CCCC(O)C1 (configuration not stated),-8,0,-11,-13,-9
CS(=O)(=O)N1CCN(C(=O)Cc2ccc(Br)cc2)CC1,-12,-8,-5,-26,-1
COc1ccc(S(=O)(=O)N(C)C[C@H]2OCCCC[C@H](C)Oc3ccc(NS(=O)(=O)c4ccc(F)cc4)cc3C(=O)N([C@H](C)CO)C[C@H]2C)cc1,nt,nt,nt,10,nt
COc1ccccc1/C=N/Nc1cc(C)nc2ccc(C)cc12,-95,-30,12,-29,-3
C=C1C(=O)O[C@H]2[C@H]1[C@@H](O)CC(=C)[C@@H]1CC(=O)[C@@H](C)[C@H]21,73,6,38,nt,39
O=C(Nc1ccc(CN2CCOCC2)cc1)c1cc2ccccn2n1,44,72*,nt,9,?
COc1ccccc1/C=C/C(=O)c1ccccc1,-33,-155,-23,-83,-17
Cc1cccc(NC(=O)C2CCN(S(=O)(=O)c3c(C)noc3/C=C/c3ccco3)CC2)n1,29,-2,6,62*,-1
O=[N+]([O-])c1ccc2nc(SCc3cn4ccccc4n3)[nH]c2c1,3,-15,-13,102*,-1
O=C(Sc1cccc2cccnc12)c1ccccc1Br,99*,-242,85*,100*,-23
CC(C)c1ccc2c(c1)CC[C@H]1[C@](C)(CN)CCC[C@]21C,-4,nt,102*!,-6,-110
CCOc1ccc(N2C(=O)CC(Sc3nnnn3-c3ccccc3)C2=O)cc1 (configuration not stated),92*,22,8,13,8
CCCCCc1cc(=O)oc2c(C(CCN3CCCC(C)C3)c3ccc(OC)cc3)c(OC)cc(OC)c12 (configuration not stated),28,21,47,32,13
CC(C)(C)c1ccc(CN2C3=NCCCN3c3ccccc32)cc1,88*,-62,48,24,-4
O=[N+]([O-])c1ccc(N2CCN(Cc3ccccc3)CC2)c2c1no[n+]2[O-],77,nt,nt,99*,-43
Cc1ccc(N(Cc2cc3ccccc3[nH]c2=O)C(=O)c2ccco2)c(C)c1,10,11,3,nt,40*
CCc1cc(/C(Cc2csc(C)n2)=N/O)c(O)cc1O,15,17,8,nt,16
COc1ccc(C(CNC(=O)Nc2ccc(Cl)cc2)N2CCN(C)CC2)cc1 (configuration not stated),-27,-11,-14,0,2
COc1ccc(S(=O)(=O)N2CCc3ccccc32)cc1C(=O)OCC(=O)c1c(N)n(C)c(=O)n(C)c1=O,10,41,6,13,5
C[C@@H]1CCCCO[C@@H](CN(C)Cc2ccc(C(F)(F)F)cc2)[C@@H](C)CN([C@H](C)CO)C(=O)c2cc(NC(=O)Nc3ccc(F)cc3)ccc2O1,nt,nt,nt,19,nt
O=C(Cc1ccc(NC(=O)C2CCCN(C(=O)C3CCCCC3)C2)cc1)Nc1ccc(C(=O)N2CCOCC2)cc1 (configuration not stated),6,nt,-1,-2,-8
CC(C)(C)c1ccccc1NC(=O)Nc1nc(C(N)c2ccccc2)cs1 (configuration not stated),22,nt,nt,6,nt
CC(=O)/C(=N\Nc1ccccc1)Sc1cccc2cccnc12,5,24,4,nt,-18
Cc1ccc(Cc2c(-c3ccccc3)nc3c(C)cc(Br)cn23)cc1,nt,nt,nt,15,nt
COc1cc(OC)c(C(=O)O/N=C(\N)c2ccccn2)cc1OC,-18,-34,-24,-38,7
C[C@@H]1CN([C@@H](C)CO)C(=O)c2cc(NC(=O)c3ccccc3)ccc2O[C@@H](C)CCCCO[C@@H]1CN(C)Cc1ccc(C(F)(F)F)cc1,26,nt,nt,77*!,16
Cc1noc(C)c1S(=O)(=O)Nc1ccc2c(c1)C(=O)N([C@H](C)CO)C[C@@H](C)[C@H](CN(C)Cc1ccc(C(=O)O)cc1)OCCCC[C@@H](C)O2,nt,nt,nt,-24,nt
Cn1c(=N)n(CC(=O)c2ccc(Br)cc2)c2ccccc21,-18,36,48,-35,-2
